What all share (assay): log2 fold change, soluble protein after heating vs DMSO (PISA); higher = thermal stabilisation; K562 cells, 10 uM, 30 min; active = over 0.2 and 3.5 SD of the protein, either way, in both replicates (recomputed)
Compound in experiment [1]: CS(=O)(=O)c1ccc(-c2cnc(N)c(C(=O)Nc3ccccc3)n2)cc1
In a few lines: (§1)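 K562 cells at 2×10^6 cells/mL were exposed to 10 μM compound for 30 min, then aliquots were heated for 3 min across 48°C-58°C, pooled, and extracted in PBS containing 0.5% NP-40 at 4°C. The supernatant after 21,000xg for 90 min was taken as soluble protein and measured by TMTpro 16plex LC-MS/MS with channel sums equalised. Thermal stability is reported relative to control samples, with values from duplicates. Fold changes are given on a log2 scale.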

Compound in a further experiment: C[C@@H](Oc1cc(-c2cnn(C3CCNCC3)c2)cnc1N)c1c(Cl)ccc(F)c1Cl [crizotinib]
In a few lines:
as §1

Compound in experiment [2]: C[C@@H]1COCCN1C2=NC(=NC(=C2)C3(CC3)S(=O)(=O)C)C4=C5C=CNC5=CC=C4
Put shortly:
as §1

Compound in experiment [3]: C[C@H](C1=CC=C(C=C1)C(=O)NC2=C3C=CNC3=NC=C2)N
In a few lines:
as §1

Compound in another experiment: C[C@H](Nc1ncnc2nc[nH]c12)c1cc2cccc(Cl)c2c(=O)n1-c1ccccc1 [duvelisib]
In a few lines:
as §1

Compound in a further experiment: Cc1cc(Nc2cc(CN3CCOCC3)c3nc(C)c(Cc4ccc(Cl)cc4F)n3n2)n[nH]1 [gandotinib]
In a few lines:
as §1

Compound in the next experiment: Cc1cc(Nc2cc(N3CCN(C)CC3)nc(Sc3ccc(NC(=O)C4CC4)cc3)n2)n[nH]1 [tozasertib]
Put shortly:
as §1

Compound in experiment [4]: Cc1cc(SCc2sc(-c3ccc(C(F)(F)F)cc3)nc2C)ccc1OCC(=O)O
Put shortly:
as §1

Compound in another experiment: Cc1ccc(-n2nc(C(C)(C)C)cc2NC(=O)Nc2ccc(OCCN3CCOCC3)c3ccccc23)cc1 [doramapimod]
Put shortly:
as §1

Compound in another experiment: Cc1ccc(C(=O)N(CCCN)[C@@H](c2nc3cc(Cl)ccc3c(=O)n2Cc2ccccc2)C(C)C)cc1 [ispinesib]
In a few lines: as §1

The full data set covers some 7,900 targets. This sample favours those with a hit. About 0.6% of all pairs of compound and target were hits. Unmarked numbers belong to inactive results.

Sequence of UniProt Q14157 (Q14157 whole entry, looked up): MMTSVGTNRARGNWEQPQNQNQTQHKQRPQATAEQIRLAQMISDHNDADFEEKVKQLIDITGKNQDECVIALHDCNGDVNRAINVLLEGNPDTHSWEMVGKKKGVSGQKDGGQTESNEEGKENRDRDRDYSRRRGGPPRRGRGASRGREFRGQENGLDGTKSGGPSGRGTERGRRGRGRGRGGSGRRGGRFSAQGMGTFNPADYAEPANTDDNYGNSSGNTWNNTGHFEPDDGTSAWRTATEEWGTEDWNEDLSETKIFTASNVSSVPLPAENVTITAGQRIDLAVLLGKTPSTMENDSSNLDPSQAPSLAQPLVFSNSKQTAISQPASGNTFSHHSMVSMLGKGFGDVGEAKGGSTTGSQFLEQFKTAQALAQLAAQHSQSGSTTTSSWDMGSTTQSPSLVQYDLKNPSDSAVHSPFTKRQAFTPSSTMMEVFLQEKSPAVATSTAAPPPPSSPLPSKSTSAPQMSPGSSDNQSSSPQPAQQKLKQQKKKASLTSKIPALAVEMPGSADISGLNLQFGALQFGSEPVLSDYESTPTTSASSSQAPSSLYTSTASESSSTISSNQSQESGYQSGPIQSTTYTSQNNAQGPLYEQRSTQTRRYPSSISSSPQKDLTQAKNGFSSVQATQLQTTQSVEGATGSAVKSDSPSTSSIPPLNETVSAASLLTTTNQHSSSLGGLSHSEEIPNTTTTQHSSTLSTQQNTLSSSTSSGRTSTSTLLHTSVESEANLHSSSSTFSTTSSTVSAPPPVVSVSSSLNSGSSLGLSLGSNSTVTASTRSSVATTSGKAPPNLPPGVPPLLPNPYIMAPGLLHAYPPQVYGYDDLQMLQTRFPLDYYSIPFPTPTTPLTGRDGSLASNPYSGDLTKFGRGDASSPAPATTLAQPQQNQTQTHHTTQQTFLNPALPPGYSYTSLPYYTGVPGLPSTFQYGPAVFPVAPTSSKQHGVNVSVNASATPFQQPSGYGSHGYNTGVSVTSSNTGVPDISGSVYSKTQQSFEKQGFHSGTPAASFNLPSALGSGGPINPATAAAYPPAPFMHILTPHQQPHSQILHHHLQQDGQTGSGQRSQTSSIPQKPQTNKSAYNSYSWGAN
Sequence of UniProt Q9H6R7 (Q9H6R7 whole entry, looked up): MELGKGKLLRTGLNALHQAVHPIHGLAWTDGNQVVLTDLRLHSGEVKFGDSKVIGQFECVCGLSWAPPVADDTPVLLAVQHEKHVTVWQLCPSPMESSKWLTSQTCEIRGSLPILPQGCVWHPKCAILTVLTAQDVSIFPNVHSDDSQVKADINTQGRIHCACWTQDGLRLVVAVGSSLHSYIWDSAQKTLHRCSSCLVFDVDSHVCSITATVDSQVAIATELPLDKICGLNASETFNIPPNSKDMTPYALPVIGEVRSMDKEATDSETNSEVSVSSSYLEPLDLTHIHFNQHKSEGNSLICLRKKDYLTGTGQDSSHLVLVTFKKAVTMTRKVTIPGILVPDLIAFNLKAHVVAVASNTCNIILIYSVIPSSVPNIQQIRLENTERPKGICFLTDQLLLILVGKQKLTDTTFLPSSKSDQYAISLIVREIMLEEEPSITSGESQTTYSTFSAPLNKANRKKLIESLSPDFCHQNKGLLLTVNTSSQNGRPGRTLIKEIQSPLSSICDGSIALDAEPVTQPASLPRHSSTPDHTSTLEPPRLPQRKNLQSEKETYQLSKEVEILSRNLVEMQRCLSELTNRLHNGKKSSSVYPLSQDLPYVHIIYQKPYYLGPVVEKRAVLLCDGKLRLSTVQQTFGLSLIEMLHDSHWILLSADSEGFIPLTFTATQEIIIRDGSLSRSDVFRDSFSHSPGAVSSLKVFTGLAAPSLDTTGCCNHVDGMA
Sequence of UniProt Q9NQ34 (Q9NQ34 whole entry, looked up): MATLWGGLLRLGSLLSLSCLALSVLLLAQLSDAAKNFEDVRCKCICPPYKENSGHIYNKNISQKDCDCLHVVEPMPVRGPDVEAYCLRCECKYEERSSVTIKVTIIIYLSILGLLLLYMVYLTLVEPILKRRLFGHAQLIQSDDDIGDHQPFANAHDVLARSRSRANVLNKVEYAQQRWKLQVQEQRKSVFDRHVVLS
Sequence of UniProt P12270 (P12270 whole entry, looked up): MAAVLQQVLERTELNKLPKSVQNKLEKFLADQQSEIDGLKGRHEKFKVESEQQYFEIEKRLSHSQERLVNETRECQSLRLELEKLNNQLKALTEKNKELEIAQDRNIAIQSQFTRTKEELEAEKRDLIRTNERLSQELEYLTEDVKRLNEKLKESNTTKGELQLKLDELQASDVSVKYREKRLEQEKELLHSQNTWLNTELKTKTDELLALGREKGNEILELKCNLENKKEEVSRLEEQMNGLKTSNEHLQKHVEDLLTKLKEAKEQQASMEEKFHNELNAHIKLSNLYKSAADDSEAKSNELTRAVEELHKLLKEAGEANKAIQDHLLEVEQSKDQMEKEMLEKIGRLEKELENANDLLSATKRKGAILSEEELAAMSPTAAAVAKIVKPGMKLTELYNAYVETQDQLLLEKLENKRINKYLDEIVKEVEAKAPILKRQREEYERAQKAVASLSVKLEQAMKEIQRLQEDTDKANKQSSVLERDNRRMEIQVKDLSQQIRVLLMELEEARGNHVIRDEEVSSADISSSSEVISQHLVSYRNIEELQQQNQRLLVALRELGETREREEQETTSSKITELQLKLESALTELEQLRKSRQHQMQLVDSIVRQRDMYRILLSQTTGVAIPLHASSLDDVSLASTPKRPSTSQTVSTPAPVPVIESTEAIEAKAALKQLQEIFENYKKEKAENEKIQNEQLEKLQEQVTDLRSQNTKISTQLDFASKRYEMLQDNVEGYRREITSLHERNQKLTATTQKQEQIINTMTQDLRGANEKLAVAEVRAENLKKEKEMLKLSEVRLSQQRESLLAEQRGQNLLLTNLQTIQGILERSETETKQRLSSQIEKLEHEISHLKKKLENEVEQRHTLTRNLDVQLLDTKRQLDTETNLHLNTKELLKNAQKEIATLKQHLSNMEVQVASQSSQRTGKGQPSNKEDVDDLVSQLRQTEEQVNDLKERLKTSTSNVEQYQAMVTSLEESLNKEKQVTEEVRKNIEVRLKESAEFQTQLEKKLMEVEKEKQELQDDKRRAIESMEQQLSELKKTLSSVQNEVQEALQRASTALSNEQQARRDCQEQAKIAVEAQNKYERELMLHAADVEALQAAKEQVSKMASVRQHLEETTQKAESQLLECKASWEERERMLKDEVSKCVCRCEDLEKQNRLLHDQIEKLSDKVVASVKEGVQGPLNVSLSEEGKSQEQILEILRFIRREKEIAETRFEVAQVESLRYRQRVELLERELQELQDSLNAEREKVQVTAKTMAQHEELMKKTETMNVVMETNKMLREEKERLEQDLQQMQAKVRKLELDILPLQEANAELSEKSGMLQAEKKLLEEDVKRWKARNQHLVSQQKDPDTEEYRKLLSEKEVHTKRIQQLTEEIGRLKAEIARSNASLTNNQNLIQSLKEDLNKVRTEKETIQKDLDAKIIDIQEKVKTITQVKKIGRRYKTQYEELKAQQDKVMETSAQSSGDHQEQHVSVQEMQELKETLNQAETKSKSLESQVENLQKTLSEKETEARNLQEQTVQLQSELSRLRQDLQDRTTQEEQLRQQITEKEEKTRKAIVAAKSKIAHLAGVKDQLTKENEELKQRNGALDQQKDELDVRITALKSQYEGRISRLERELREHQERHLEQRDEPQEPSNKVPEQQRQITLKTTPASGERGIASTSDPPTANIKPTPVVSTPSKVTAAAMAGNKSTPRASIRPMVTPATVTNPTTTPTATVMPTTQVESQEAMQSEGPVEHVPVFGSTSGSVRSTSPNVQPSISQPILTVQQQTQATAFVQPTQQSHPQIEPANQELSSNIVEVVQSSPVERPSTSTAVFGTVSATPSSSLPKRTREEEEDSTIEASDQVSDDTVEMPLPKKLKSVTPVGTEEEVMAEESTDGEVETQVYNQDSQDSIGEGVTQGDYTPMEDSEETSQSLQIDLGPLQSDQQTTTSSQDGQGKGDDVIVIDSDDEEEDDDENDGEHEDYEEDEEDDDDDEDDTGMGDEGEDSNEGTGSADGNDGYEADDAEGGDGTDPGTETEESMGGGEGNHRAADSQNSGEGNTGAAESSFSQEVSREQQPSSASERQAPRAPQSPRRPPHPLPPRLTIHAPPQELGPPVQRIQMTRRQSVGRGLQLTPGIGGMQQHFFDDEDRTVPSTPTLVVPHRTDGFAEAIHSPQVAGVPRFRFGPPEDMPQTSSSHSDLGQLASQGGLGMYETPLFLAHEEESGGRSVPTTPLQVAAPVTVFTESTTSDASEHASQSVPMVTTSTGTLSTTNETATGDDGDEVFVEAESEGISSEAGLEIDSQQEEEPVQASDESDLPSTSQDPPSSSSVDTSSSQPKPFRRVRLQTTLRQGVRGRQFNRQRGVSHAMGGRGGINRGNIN
Sequence of UniProt Q6ZVM7 (Q6ZVM7 whole entry, looked up): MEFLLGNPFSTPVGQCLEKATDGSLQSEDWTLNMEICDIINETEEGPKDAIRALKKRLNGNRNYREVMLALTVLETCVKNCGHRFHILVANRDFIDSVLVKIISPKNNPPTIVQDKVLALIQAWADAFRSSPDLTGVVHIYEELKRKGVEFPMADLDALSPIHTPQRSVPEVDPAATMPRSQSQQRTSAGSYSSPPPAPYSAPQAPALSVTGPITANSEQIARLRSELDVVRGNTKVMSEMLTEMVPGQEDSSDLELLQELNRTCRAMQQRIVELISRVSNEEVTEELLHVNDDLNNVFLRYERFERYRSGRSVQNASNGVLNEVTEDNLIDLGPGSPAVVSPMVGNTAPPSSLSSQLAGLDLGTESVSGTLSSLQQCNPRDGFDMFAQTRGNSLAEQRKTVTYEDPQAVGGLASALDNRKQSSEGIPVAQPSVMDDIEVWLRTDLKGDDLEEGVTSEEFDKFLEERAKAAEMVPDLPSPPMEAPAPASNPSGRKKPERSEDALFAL

Take WDCP (UniProt Q9H6R7): the log2 fold change in experiment [1] is -0.018; with crizotinib, 0.079; in experiment [2], -0.046; in experiment [3], -0.024; with duvelisib it was -0.007; with gandotinib it was 0.047. For the same target, the log2 fold change with tozasertib was 0.094; in [4], 0.084; in the experiment with doramapimod, 0.005; with ispinesib, 0.032.

On to TOM1L2 (UniProt Q6ZVM7), for which the log2 fold change in experiment [1] is 0.03; in the experiment with crizotinib it was 0.101; in experiment [2] it was 0.118; in experiment [3] it was 0.087; in the experiment with duvelisib it was 0.099; in experiment [4] it was 0.035. Also, the log2 fold change with doramapimod is 0.02.

In the case of UBE3B (UniProt Q7Z3V4), the log2 fold change in [1] is 0.106; in the experiment with crizotinib it was -0.133; in experiment [2] it was 0.254; in experiment [3], -0.108; with duvelisib, 0.141; with tozasertib, -0.109. In addition, the log2 fold change is 0.021 in experiment [4], -0.055 with doramapimod and 0.178 in the experiment with ispinesib.

For TUBA4A (UniProt P68366), the log2 fold change in experiment [1] was 0.004; with crizotinib, -0.11; in [2] it was 0.099; in experiment [3], -0.054; with duvelisib, 0.329; with gandotinib, 0.014. Moreover, the log2 fold change in the experiment with tozasertib was -0.068; in experiment [4] it was 0.208; in the experiment with doramapimod, 0.008; with ispinesib, 0.009.

Consider TMEM9B (UniProt Q9NQ34), for which the log2 fold change in [1] is -0.035; in the experiment with crizotinib, -0.011; in experiment [2] it was 0.105; in experiment [3] it was 0.061; in the experiment with gandotinib, -0.116; with tozasertib, -0.03. Also, the log2 fold change in the experiment with doramapimod was 0.023; in the experiment with ispinesib, -0.211.

In the case of TPR (UniProt P12270), the log2 fold change was -0.03 in experiment [1]; 0.297 (active) in the experiment with crizotinib; 0.013 in experiment [2]; -0.083 in experiment [3]; 0.017 with duvelisib; 0.008 in the experiment with gandotinib. Besides, the log2 fold change with tozasertib is 0.349 (active); in [4], -0.027; with doramapimod, 0.037; in the experiment with ispinesib, 0.223.

Regarding UBAP2L isoform 1 (UniProt Q14157), the log2 fold change in [1] was -0.034; with crizotinib, 0.077; in experiment [2] it was 0.009; in [3], -0.008; with duvelisib it was 0.022; in the experiment with gandotinib, -0.007. Further, the log2 fold change is -0.062 with tozasertib, -0.056 in experiment [4], 0.034 with doramapimod and -0.026 with ispinesib.

Turning to WASHC5 (UniProt Q12768), the log2 fold change in [1] was -0.023; with crizotinib it was -0.133; in [2], -0.068; in experiment [3], 0.053; with duvelisib it was -0.034; in the experiment with gandotinib, -0.002. For the same target, the log2 fold change in the experiment with tozasertib is -0.02; in experiment [4], 0.032; with doramapimod, 0.073; with ispinesib, -0.093.

On to UBE4B isoform 4 (UniProt O95155), for which the log2 fold change in [1] is 0.016; with crizotinib, -0.013; in experiment [2], 0.012; in experiment [3], -0.015; with duvelisib it was 0.012; with gandotinib, -0.048. For the same target, the log2 fold change is 0.035 with tozasertib, 0.019 in experiment [4], -0.048 with doramapimod and 0 with ispinesib.

In the case of TRABD (UniProt Q9H4I3), the log2 fold change in [1] was -0.041; in the experiment with crizotinib it was 0.174; in experiment [2] it was 0.097; in experiment [3] it was -0.062; in the experiment with gandotinib it was 0.059; in the experiment with tozasertib it was 0.009. Moreover, the log2 fold change in the experiment with doramapimod is 0.025; with ispinesib, 0.597 (active).

For UFD1 isoform 1 (UniProt Q92890), the log2 fold change is -0.029 in experiment [1]; 0.004 in the experiment with crizotinib; -0.032 in experiment [2]; -0.022 in experiment [3]; 0.043 in the experiment with duvelisib; -0.099 in the experiment with gandotinib. Besides, the log2 fold change in the experiment with tozasertib is -0.027; in [4] it was -0.04; with doramapimod, 0.007; in the experiment with ispinesib it was 0.036.

Take UCHL5 isoform 3 (UniProt Q9Y5K5): the log2 fold change in experiment [1] is 0.039; with crizotinib, -0.458; in experiment [2], 0.058; in [3], -0.05; in the experiment with tozasertib, 0.219; in the experiment with doramapimod, -0.067. The log2 fold change with ispinesib was 0.02.

Regarding UBXN8 (UniProt O00124), the log2 fold change in experiment [1] was 0.054; in [2], -0.094; in [3] it was 0.161; with duvelisib it was 0.234; with gandotinib, 0.026; in the experiment with tozasertib, -0.077. In addition, the log2 fold change was -0.101 in [4] and -0.193 in the experiment with ispinesib.
